# Compound activity: PubChem, several laboratories
# Most compounds without a hit are left out; they make up all but 3.8% or so of the library.
# FGF22 binding: FGF22 (human) thermal shift binding; recombinant FGF22 thermal shift, SYPRO orange fluorescence; percent of sucrose octasulfate shift, DMSO zero; hit rate 1.5% among 340,000; Q9HCT0; activity (Tm shift, normalised), % at 9.99 µM; AID 651658;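 active = mean Tm shift, scaled 0 neutral to 100 positive control, at about 1.3% or above, every replicate too, limit read from the data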
# Target sequence (Q9HCT0 whole entry, looked up): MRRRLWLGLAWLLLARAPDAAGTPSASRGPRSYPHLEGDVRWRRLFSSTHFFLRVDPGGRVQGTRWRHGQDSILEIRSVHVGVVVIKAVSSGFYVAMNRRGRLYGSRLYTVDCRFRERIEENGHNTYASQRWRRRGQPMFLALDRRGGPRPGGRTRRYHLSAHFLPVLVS
# ADAM17 inh: inhibits human ADAM17; P78536; recombinant ADAM17, EDANS/DABCYL FRET peptide cleavage; inhibition, % at 6.95 µM; hit rate 0.83% among 370,000; AID 720648;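 active = inhibition above the mean of compounds lying between control limits plus 3 SD, set per campaign, cut at about 8.5% in these data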;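 also: 0% = DMSO-only wells as the low control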
# ADAM10 inh: ADAM10 inhibition, QFRET primary screen; O14672; recombinant ADAM10, EDANS/DABCYL FRET peptide cleavage, 3 h; inhibition, % at 7 µM; hit rate 0.62% among 370,000; AID 720582;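 active = inhibition above a per-campaign cutoff equal to the mean of compounds falling between control-based bounds plus 3 SD, cut at about 20% in these data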;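 also: 0% = DMSO wells while the 100% control is not disclosed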
# Ecoli rRNA inh: inhibits bacterial ribosomal RNA function over humanized ribosomes. E. coli WT GFP vs humanized-ribosome RFP mutants, fluorescence, 24 h; hits give low values; DMSO median 0, no signal -100. GFP signal change (wild-type ribosome), % (no concentration beside the values). hit rate 1.6% among 350,000. AID 720706;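 active = significant combined selectivity score with lowered wild-type GFP, culture density cut under 30%, mutant RFP and density less affected; inactive = any of these conditions unmet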
# KLK7 zymogen act: proKLK7 (human) activation, primary screen | P49862 | purified proKLK7, EDANS-DABCYL substrate fluorescence; 100% is mature enzyme control, 0% vehicle | activation, % at 7 µM | hit rate 0.9% among 370,000;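 active = activation above the mean of all tested compounds plus 3 SD, computed per campaign excluding outliers beyond control limits, cut at about 13% in these data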
# Target sequence (P49862 whole entry, looked up): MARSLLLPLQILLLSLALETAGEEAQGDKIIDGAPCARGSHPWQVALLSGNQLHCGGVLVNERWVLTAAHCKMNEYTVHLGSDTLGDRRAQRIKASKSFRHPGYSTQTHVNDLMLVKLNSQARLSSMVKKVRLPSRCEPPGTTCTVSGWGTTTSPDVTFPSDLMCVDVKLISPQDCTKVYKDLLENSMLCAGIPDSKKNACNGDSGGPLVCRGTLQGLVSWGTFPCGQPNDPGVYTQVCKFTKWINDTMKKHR
# ADAM10 confirm: confirmation of inhibitors of human ADAM10; hit rate 1% among 2,100; inhibition, % at 6.95 µM; AID 743208; ADAM10 QFRET peptide cleavage, EDANS fluorescence; shares compounds with ADAM10 inh;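 active = inhibition above about 20% chosen separately for each screening run, limit read from the data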;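 also: 0% = DMSO wells and 100% = marimastat wells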
# ADAM17 ctr: counter-screen for ADAM10 exosite inhibitors: inhibitors of human ADAM17 | ADAM17 QFRET peptide cleavage, EDANS fluorescence | shares compounds with ADAM10 inh | inhibition, % at 6.95 µM | hit rate 0.5% among 2,100 | AID 743214;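 active = mean triplicate inhibition above the solvent-only control wells' mean plus 3 SD, cut at about 12% in these data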;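 also: 0% = DMSO wells and 100% = marimastat wells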
# * hit, by the source's call; i = inactive; / = no result shown; ! = repeats disagree.
SMILES,FGF22 binding,ADAM17 inh,ADAM10 inh,Ecoli rRNA inh,KLK7 zymogen act,ADAM10 confirm,ADAM17 ctr
C=CCC[C@@H](Cc1ccc(F)cc1)C(=O)OC[C@H]1CCCN1C(=O)[C@@H](CC=C)CC(=O)N[C@H](CO)Cc1ccccc1,0,4,21*,-23,0,1,1
CCN1c2ccccc2-c2nc3ccccc3n2C1c1ccncc1 (stereo unspecified),/,-52,-160,/,2,/,/
CCC1=NN(C(=O)c2ccc(C)cc2)C(O)(c2ccc(Br)cc2)C1 (stereo unspecified),/,-1,-10,/,0,/,/
C[C@@H]1CN([C@@H](C)CO)C(=O)c2cc(NC(=O)CCCCCC(=O)Nc3ccccc3N)ccc2O[C@@H]1CN(C)Cc1ccncc1,0,/,/,4,/,/,/
Cc1cccc(NC(=S)Nc2cccc(C(F)(F)F)c2)n1,/,1,8,/,0,/,/
CC(C)(C)C1CCc2onc(C(=O)NCc3ccc(F)cc3)c2C1 (stereo unspecified),/,4,21*,/,0,4,1
COc1ccc2c3c([nH]c2c1)[C@H](CO)N(C)CC31CN(C(=O)c2ccccn2)C1,/,/,/,1,/,/,/
CC(C)=CCOc1ccc2ccc(=O)oc2c1,0,-187,i,5,4,/,/
O=C(NCc1ccc(OC(F)(F)F)cc1)c1cc(-c2ccccc2)nn1CC1CC(c2cccnc2)=NO1 (stereo unspecified),/,6,20*,/,1,0,1
CN1[C@H](C(=O)NCc2ccccn2)[C@@H](CO)[C@@H]2Cn3c(ccc(-c4cccc(F)c4)c3=O)[C@@H]21,0,/,/,-2,/,/,/
Cc1ccc2c(c1)/C(=C/c1ccc(F)cc1)C(=O)N2,0,3,22*,-25,-1,1,0
O=C(COC(=O)Cc1c(Cl)cccc1Cl)Nc1ccccc1-c1ccccc1,/,8,23*,/,1,3,2
Cc1noc(C)c1S(=O)(=O)Nc1ccc2c(c1)C(=O)N([C@@H](C)CO)C[C@@H](C)[C@@H](CN(C)S(=O)(=O)c1ccc(F)cc1)O2,0,/,/,-3,/,/,/
O=C(N[C@H]1CC[C@H](CC(=O)N2CCOCC2)O[C@H]1CO)c1ccc2c(c1)OCO2,0,/,/,5,/,/,/
C[C@H]1CN([C@@H](C)CO)C(=O)c2cccc(NC(=O)C3CC3)c2O[C@H]1CN(C)C(=O)Nc1ccccc1,1,/,/,5,/,/,/
CCOC(=O)[C@@H]1[C@H]2COc3ccc(Br)cc3[C@H]2N2C(=O)N(c3cccc(F)c3)C(=O)[C@]12C,0,5,20*,3,1,4,1
COc1cccc(NC(=O)[C@@H](NC(=O)N2CCn3c2nc2ccccc23)C(C)C)c1,-1,-1,21*,4,0,2,0
Cn1c(=O)c(C(=O)NNC(=O)c2ccccc2Br)c(O)c2ccccc21,0,5,20*,-10,0,8,4
CCOC(=O)Cc1csc(NC(=O)CSc2ncnc3c2cnn3-c2ccccc2Cl)n1,/,8,26*,/,1,1,2
C[C@H](CO)N1C[C@H](C)[C@H](CN(C)C(=O)c2ccccc2)OCCCC[C@H](C)Oc2ccc(NC(=O)c3ccccc3)cc2C1=O,0,/,/,-4,/,/,/
CC(C)Cc1ccc(C(C)C(=O)Nc2cccnc2)cc1 (stereo unspecified),/,-2,-6,-5,0,/,/
C[C@H]1CN([C@@H](C)CO)C(=O)c2cc(-c3ccc(F)cc3)cnc2O[C@H]1CN(C)C(=O)c1ccccc1F,0,/,/,4,/,/,/
C[C@H](NC(=O)[C@H]1[C@H](CO)[C@H]2Cn3c(cccc3=O)[C@H]2N1CC1CC1)c1ccccc1,0,/,/,3,/,/,/
CNC[C@H]1OCCCC[C@@H](C)Oc2ccc(NC(=O)Nc3ccc4c(c3)OCO4)cc2C(=O)N([C@H](C)CO)C[C@@H]1C,-1,/,/,-1,/,/,/
Cc1cccnc1NC(=O)COc1ccc2oc3c(c2c1)CCCC3,/,-3,82*,-39,0,4,1
SMILES,FGF22 binding,ADAM17 inh,ADAM10 inh,Ecoli rRNA inh,KLK7 zymogen act,ADAM10 confirm,ADAM17 ctr
C[C@@H]1CCCCO[C@@H](CN(C)C(=O)Nc2ccccc2)[C@H](C)CN([C@@H](C)CO)C(=O)c2cc(NS(=O)(=O)c3ccc(Cl)cc3)ccc2O1,-1,/,/,3,/,/,/
C/C=C/c1ccc2c(c1)O[C@H](CN(C)C(=O)CC)[C@H](C)CN([C@H](C)CO)S2(=O)=O,0,/,/,0,/,/,/
COc1ccc(C(=O)C2CCCN(C(=O)Cn3cncn3)C2)cc1OC (stereo unspecified),0,-5,-10,8,0,/,/
COc1ccc(CNC(=O)O[C@@H]2C[C@H]3C(=O)N(c4ccccc4)C(=O)[C@H]3[C@@]3(CN(S(=O)(=O)c4ccc(C)cc4)C[C@H]3C)[C@@H]2O)cc1OC,0,6,20*,-1,0,1,0
Cc1ccc(-c2nnc(N(C)C(=O)c3cccnc3)s2)cn1,/,-2,-3,/,3,/,/
CN(C)S(=O)(=O)c1ccc2c(c1)C(=NO)c1cc(S(=O)(=O)N(C)C)ccc1-2,0,-1,-8,7,1,/,/
COc1cccc(-c2csc(NC(=O)Nc3ccccc3)n2)c1,1,5,25*,-28*,0,7,2
NS(=O)(=O)c1ccc(CCNC(=O)c2cc(-c3cc(Cl)ccc3O)n[nH]2)cc1,0,2,23*,-49,0,2,2
Cc1ccc(OCCNC(=O)c2cccc(S(=O)(=O)NCc3ccccc3)c2)cc1,0,3,21*,-2,1,2,0
COc1cccc(/C(=N/O)C2CC2c2ccc(Cl)cc2)c1 (stereo unspecified),0,7,22*,-55,1,6,1
COc1cccc(N=NC2C(=O)N(C(N)=S)N=C2C)c1 (stereo unspecified),0,-6,21*,-3,8,-1,0
CC(=O)CSc1nc(N)c(C#N)c(-c2cccs2)c1C#N,/,2,-19,/,-18,/,/
O=C(CSCc1ccccc1Cl)NN=C1CCCCCC1,/,3,20*,/,0,1,1
Cc1c(C(=O)N(C)Cc2ccc(OC(F)F)cc2)oc2ccccc12,0,2,20*,-4,0,2,0
CC1(C(=O)N2CCC(CC3CC(c4cccc(Br)c4)=NO3)(C(=O)NCC3CCCCC3)CC2)CC1 (stereo unspecified),-1,4,25*,-10,0,0,3
Cn1cnc(S(=O)(=O)N2CCCCN3[C@H](C2)[C@H](c2ccc(C4=CCCC4)cc2)[C@@H]3CO)c1,1,/,/,/,/,/,/
